High-throughput results deposited in PubChem by National Center for Advancing Translational Sciences (NCATS).
Hits are enriched below; roughly 2% of the tested compounds scored in any of these assays.
KCNH2 3.1 block: blocks the human KCNH2 3.1 channel isoform. U2OS KCNH2 3.1, thallium flux FluxOr; stronger effect = lower value. activity change, % (tested at about 1.8 µM). 340,000 tested, 0.95% active;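 active = maximum activity change below -70%; inconclusive = maximum activity change from -70% to -50%; inactive = maximum activity change above -50%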;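 note: thallium influx rate constant from kinetic fluorescence after stimulation buffer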
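Virally transduced U2OS (3.1 isoform, 4 h infection in dark at RT) → overnight 37 C → FluxOr + Red40 in HBSS/HEPES, 45 min → stimulation buffer, 2 min kinetic read → rate constant vs DMSO controls.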
KDM4E inh: JMJD2E (human) inhibition; Potency, µM (highest dose often 57.1 µM), for the others: top-dose activity change, negative = inhibition, hits mostly inhibitors; 230,000 tested, 1.6% active; JMJD2E catalytic domain, FDH-coupled NADH fluorescence (FDH is formaldehyde dehydrogenase); AID 2147; active = well fitted inhibition curve with a large enough effect, not every such curve was filed as active; inconclusive = small, poorly fitted or top-dose-only effect, or another doubt; inactive = no such curve, though single readings can be large or run the other way;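 note: potency is the fitted concentration of half-maximal effect; 0% = wells with enzyme and -100% = buffer wells without enzyme; nearly all actives have a fitted effect of over 50% in size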
Six1-Eya2 inh: blocks human Six1 binding to Eya2; AID 651725; Q15475+O00167; AlphaScreen GST-Six1/His-Eya2 binding, biochemical; stronger effect = lower value; 360,000 tested, 0.56% active; activity change, % (test concentration not listed)
Target sequence (O00167 whole entry, looked up): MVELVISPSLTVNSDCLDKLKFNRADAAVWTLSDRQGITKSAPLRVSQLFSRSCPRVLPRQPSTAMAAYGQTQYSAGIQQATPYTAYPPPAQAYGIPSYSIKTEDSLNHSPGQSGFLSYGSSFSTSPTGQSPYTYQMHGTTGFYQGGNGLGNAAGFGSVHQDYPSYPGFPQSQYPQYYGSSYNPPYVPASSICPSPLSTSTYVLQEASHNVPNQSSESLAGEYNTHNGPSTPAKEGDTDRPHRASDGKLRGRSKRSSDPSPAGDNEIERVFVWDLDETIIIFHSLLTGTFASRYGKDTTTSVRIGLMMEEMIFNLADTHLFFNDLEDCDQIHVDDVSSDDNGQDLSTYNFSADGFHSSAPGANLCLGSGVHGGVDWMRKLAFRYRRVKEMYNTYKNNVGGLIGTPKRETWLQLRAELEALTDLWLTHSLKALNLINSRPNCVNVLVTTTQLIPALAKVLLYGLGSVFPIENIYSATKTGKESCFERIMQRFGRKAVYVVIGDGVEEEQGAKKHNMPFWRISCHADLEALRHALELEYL
Target sequence (Q15475 whole entry, looked up): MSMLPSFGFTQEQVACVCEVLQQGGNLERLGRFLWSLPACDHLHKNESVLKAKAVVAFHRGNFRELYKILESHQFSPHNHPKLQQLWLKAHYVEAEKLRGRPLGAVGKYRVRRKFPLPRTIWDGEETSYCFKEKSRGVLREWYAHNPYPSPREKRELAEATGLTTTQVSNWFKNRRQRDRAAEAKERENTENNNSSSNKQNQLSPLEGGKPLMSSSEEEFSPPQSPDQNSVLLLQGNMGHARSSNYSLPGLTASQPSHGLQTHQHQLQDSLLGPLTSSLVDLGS
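Compounds are tested against tagged Six1 and Eya2 proteins bridged by glutathione donor and nickel acceptor beads; after a one-hour incubation at 37 °C without light, AlphaScreen emission is recorded.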
hERG WT inh: inhibitors of human wildtype KCNH2 potassium channel. Q12809. U2OS, BacMam KCNH2, thallium flux FluxOr; stronger effect = lower value. activity change, % at 1.84 µM. 340,000 tested, 0.37% active. AID 720551;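 active = maximum activity change below -70%; inconclusive = maximum activity change between -70% and -50%; inactive = maximum activity change above -50%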
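U2OS cells were transduced with wild-type KCNH2 virus (2.03 x 10^8 / mL) for 4 h at room temperature, then cultured overnight at 37 C. Thallium flux was read with FluxOr dye. Rate constants were normalized to DMSO controls.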
CtBP-E1A blk: inhibitors of CtBP/E1A interaction | AID 651724 | activity change, % (concentration not given with the values) | AlphaScreen GST-E1A/His-CtBP binding, 1536-well; stronger effect = lower value | 340,000 tested, 0.49% active
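Homogeneous bead-based format: GST-tagged E1A captured on glutathione donor beads, His-tagged CtBP on nickel acceptor beads; compounds precede bead addition by 2 h at 37 °C.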
An asterisk follows results filed as active; i = inactive; ? = inconclusive; · = not tested or not shown. Cut-off read from the data, not from the text of the source, unless noted: active = activity change below about -65%; inconclusive = mostly about -30% to -63%; inactive = weaker than that. Unless noted, % is set by controls: 0 for no effect and ±100 for the full control effect.

SMILES | KCNH2 3.1 block | KDM4E inh | Six1-Eya2 inh | hERG WT inh | CtBP-E1A blk
COc1cc2c(cc1OC)C(c1ccc(-c3ccc(Cl)cc3Cl)o1)=NCC2 | -115* | -2% | -27 | -4 | -26
CCOC(=O)Cc1csc(NC(=O)CSC2=NCCS2)n1 | -2 | · | 2 | -4 | 4
O=C(NNc1c2ccccc2nc2ccccc12)c1ccc(O)cc1 | 18 | -1% | ? | 1 | -75*
Cn1c(N)c(C(=O)CCl)c(=O)n(Cc2ccccc2)c1=O | -116* | -2% | 1 | -4 | 4
CCN(CC)S(=O)(=O)c1ccc2c(c1)nc(CCC(=O)OCC(=O)Nc1cc(OC)cc(OC)c1)n2C | -3 | 1% | 1 | -1 | 1
CCc1ccccc1N(C)S(=O)(=O)c1ccc2[nH]cc(C(=O)N3CCc4ccccc43)c(=O)c2c1 | -85* | 5% | 2 | -24 | 2
CCN(CC(=O)NCc1ccc(F)cc1)C(=O)c1cc2ccccc2o1 | 11 | · | 5 | 3 | 9
CC(=O)N1CCCc2cc(S(=O)(=O)N3CCCC(C(=O)Nc4ccc(C)cc4C)C3)ccc21 (stereo unspecified) | -4 | · | 1 | -5 | 3
Cn1c(=O)c(C(=O)CN2CCN(S(=O)(=O)c3ccccc3)CC2)c(N)n(Cc2ccccc2)c1=O | 3 | -6% | -5 | 1 | -1
COc1ccc(N2CCN(C(C)C(=O)N3CC(C)OC(C)C3)CC2)cc1 (stereo unspecified) | 4 | 22µM* | -17 | 3 | 0
COc1ccc(CN2CCC(n3nccc3NC(=O)C3CCCC3)CC2)cc1 | -49 | · | -2 | 33 | 4
O=C1OCCC1Sc1nc2ccccc2n1-c1ccccc1 (stereo unspecified) | -22 | -2% | 4 | 3 | 6
COC(=O)c1c(C(=O)OC)c2ccccn2c1C(=O)c1ccccc1 | 5 | · | 2 | -10 | 11
Cc1cc(C)n2c(NC3CCCCC3)c(-c3ccccn3)nc2n1 | · | · | -78* | · | ?
O=C(CN1CCN(C/C=C/c2ccccc2)CC1)NCc1ccc(Cl)cc1 | -124* | 7% | -4 | ? | 3
CCN(Cc1ccncc1)C(=O)CC1C(=O)NCCN1Cc1ccc(F)c(F)c1 (stereo unspecified) | -10 | ? | 14 | 1 | 12
COc1ccc(CNC(=O)COc2ccc(S(=O)(=O)N3CCCCC3)cc2Cl)cc1 | 4 | · | -1 | 26 | 2
COc1cc2[nH]c(=S)nc(NCc3cccc(Cl)c3)c2cc1OC | -9 | · | ? | 3 | ·
O=C(CCNC(=O)c1ccccc1)OCN1C(=O)c2ccccc2C1=O | -73* | -4% | 6 | -1 | 6
COC(=O)c1cc(S(=O)(=O)NCC2CCN(Cc3ccc(C)cc3)CC2)c[nH]1 | -76* | · | 2 | -26 | 5
CC1(C(=O)NCc2ccccc2)CN(S(C)(=O)=O)CC(=O)N1CCCN1CCOCC1 (stereo unspecified) | · | · | 27 | · | 2
CCNC(=S)N1CCN(c2ccccn2)CC1 | 4 | ? | 0 | i | 0
CCCN(CCC)Cc1c(C(=O)N/N=C/c2ccc(Br)cc2)nnn1-c1nonc1N | -78* | · | -5 | 12 | -14
O=C(NCCN1CCOCC1)NC1(C(F)(F)F)Oc2ccc(Cl)cc2O1 (stereo unspecified) | -12 | 3.2µM* | 1 | 2 | 1
CCn1cc(C(=O)O)c(=O)c2cnc(N3CCCC3)nc21 | · | -10% | · | · | ·
SMILES | KCNH2 3.1 block | KDM4E inh | Six1-Eya2 inh | hERG WT inh | CtBP-E1A blk
COc1ccc(-c2c(N)cnc(C(=O)O)c2C)c(OCc2ccccc2)c1OC | 3 | · | -82* | -2 | -8
O=C(N/N=C/C=C/c1ccccc1)c1n[nH]c2c1CCC2 | -20 | 11% | -3 | -13 | -1
COc1ccc(S(=O)(=O)NCCC(=O)NCc2ccc(F)cc2)cc1 | -80* | -11% | 1 | 45 | 3
Cc1cccc(NC(=O)CCC(=O)N/N=C/c2cc([N+](=O)[O-])ccc2O)c1 | -6 | 10µM* | -79* | 3 | -90*
Cc1cc(C)nc(SC2c3cccc4cccc(c34)C2NS(=O)(=O)c2ccccc2)n1 (stereo unspecified) | 1 | -7% | -4 | 3 | -2
COc1cccc(C(=O)Nc2cc(C(=O)NCc3ccc(C)cc3)ccc2N2CCC3(CC2)CC(c2ccccc2)=NO3)c1 | -37 | · | -4 | -5 | 2
O=C(c1cccc(S(=O)(=O)N2CCCc3ccccc32)c1)N1CCN(c2ccccc2)CC1 | -22 | · | 3 | 0 | 3
COC(=O)c1sc(C(=O)OC)c(C(=O)OC)c1C(=O)OC | -17 | 3% | -1 | 3 | 9
O=[N+]([O-])c1ccc2[nH]c(O)c(N=NC(=S)Nc3cccnc3)c2c1 | 4 | 2% | -80* | -19 | -88*
O=c1c2ccccc2nc2n1CCC2 | 25 | 8.9µM* | -26 | -3 | -16
CCC(=O)N1CCN(c2ccc(NC(=O)c3cc4ccccc4o3)cc2Cl)CC1 | -88* | ? | 1 | 20 | -10
COc1ccc(N2CCN(Cc3cc(OC)c(O)c([N+](=O)[O-])c3)CC2)cc1 | 2 | 22µM* | -1 | -12 | -13
COc1ccc(-n2c(O)c(C=Nc3ccccc3)c3ccccc3c2=O)cc1 | 5 | 4% | 0 | 2 | 4
O=C(N/N=C/c1cccc([N+](=O)[O-])c1O)c1cccs1 | 13 | 4µM* | -91* | 7 | 7
CCCC(CCC)c1nnc(NC(=O)c2ccco2)s1 | 9 | · | -19 | -19 | 4
COC(=O)c1cccc(NC(=O)CCN2C(=O)C3CC=CCC3C2=O)c1 (stereo unspecified) | 28 | · | 0 | -2 | -1
C/C(=N\NC(=O)c1ccc(CN(C)S(=O)(=O)c2ccc(C)cc2)cc1)c1ccc(OC(F)F)cc1 | -42 | 9% | 4 | -2 | -3
O=C(NCCN1CCOCC1)c1cc(Cl)ccc1Cl | 3 | · | 5 | -1 | -1
O=C(NCc1ccc2c(c1)OCO2)c1ccc(Cl)c(S(=O)(=O)N2CCOCC2)c1 | -94* | -1% | 0 | 0 | 4
NS(=O)(=O)c1ccc(NCc2ccccc2OCc2ccc(F)cc2)cc1 | -22 | -3% | -1 | -5 | 1
Cc1ccc(-c2noc(CNCCCN(C)C)n2)cc1 | -2 | 8% | 0 | 3 | 0
Fc1ccc(Br)cc1C1C=C(c2ccc(Br)s2)Nc2ncnn21 (stereo unspecified) | -3 | 28µM* | -19 | -4 | -7
